Measured values as given in PubChem BioAssay AID1578 (Sanford-Burnham Center for Chemical Genomics, 2009).
The campaign covered roughly 290,000 compounds. About 3,000 (1%) were called active. Many of the other results were omitted from the sample, so actives are more common in it than they were. A number with no mark means an inactive call. Rule as the data show it: active = inhibition mostly above about 36% (no sharp cut-off); inactive = mostly below about 34%.

Assay: NOD1 signaling inhibitors, primary screen, cell-based, luminescence, uHTS (AID 1578);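 also: HEK-293T reporter cells stimulated with the NOD1 agonist gamma-tri-DAP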
Details: NOD1-driven NF-kB luciferase reporter cells, at 4 µM, stronger effect = higher value
Compound `O=C(OCCC1Oc2cccnc2NC1=O)c1ccc(Cl)cc1` (configuration not stated) has an inhibition of -29.2%.
With `COc1ccc(-c2nnc(SC(=O)N3c4ccccc4Sc4ccccc43)o2)cc1` the inhibition was 65.2% (active).
Work on `O=C(c1ccc2c3c(cccc13)CC2)C1CCCN(C(=O)c2ccc[n+]([O-])c2)C1` (configuration not stated) yielded an inhibition of 10.8%.
`Cn1c(O)c(N=NC(=O)CNC(=O)/C=C/c2ccccc2)c2ccccc21` gave an inhibition of 24.3%.
`CCOC(=O)/C(=N/Nc1ccc(OC)cc1)N1CCCc2ccccc21` gave an inhibition of -9.8%.
In the case of `Cc1noc(C)c1CSc1cc(C)c2ccccc2n1`, the inhibition is reported as -32.2%.
`CCn1cc(CN2CCC(C(=O)Nc3cccc(-c4cscn4)c3)CC2)cn1` showed an inhibition of -27.3%.
`C[n+]1cccc2c(Br)ccc([O-])c21` showed an inhibition of -5.6%.
With `CCOc1ccc2c(c1)OC(c1ccc(C)cc1)(C(F)(F)F)NC2=O` (configuration not stated) the inhibition was 101% (active).
With `O=C(COC(=O)c1ccco1)Nc1ccccc1[N+](=O)[O-]` the inhibition was -4.7%.
Work on `O=C(Cc1cccc2ccccc12)N/N=C1\CCCc2ccccc21` yielded an inhibition of 13%.
Compound `O=C(CCN1C(=O)/C(=C/c2ccccc2)SC1=S)NNC(=O)c1ccncc1` has an inhibition of -47.5%.
For `O=C(c1ccccc1)N1CCN(Cc2ccc3c(c2)OCO3)CC1`, the inhibition was -5.8%.
In the case of `CCn1c(=N)n(CC(=O)C(C)(C)C)c2ccccc21`, the inhibition is reported as 1.2%.
`Cc1cccc(NC(=O)Cn2c(O)c(N=NC(N)=S)c3ccccc32)c1` showed an inhibition of -3.4%.
`O=C(N/N=C/c1ccccn1)c1ccccc1` showed an inhibition of -39%.
With `Cc1ccc(C(=O)CCNc2ccc(Cl)cc2)o1` the inhibition was -29.8%.
With `O=C(Nc1ccccc1-c1nnc(SCc2ccc(Cl)cc2)o1)c1ccccc1` the inhibition was 5.6%.
`COc1ccc(C(=O)n2c(N)nc3ccccc32)cc1OC` showed an inhibition of -61.2%.
For `Cc1ccc2c(N)c(C)ccc2c1`, the inhibition was -4.1%.
With `Cc1cc(OCCCn2ccnc2)cc(C)c1Cl` the inhibition was 7.6%.
`COCCNC(=O)c1cc(Sc2nnc(C)s2)nc2ccccc12` gave an inhibition of -10.4%.
For `COc1ccc(Nc2ncnc3ccc([N+](=O)[O-])cc23)c(OC)c1`, the inhibition was 7%.
For `COC(=O)Nc1nc(-c2ccc(F)cc2)c(C)s1`, the inhibition was -56.3%.
`Cc1ccc(NC(=O)CSc2nnc(/N=C/N(C)C)s2)cc1` showed an inhibition of -37.6%.
`CCCOc1cccc(C2C(C(=O)c3ccco3)=C(O)C(=O)N2c2nnc(C)s2)c1` (configuration not stated) gave an inhibition of -7.8%.
With `Nc1cc(=O)[nH]c(SCc2ccccc2Cl)n1` the inhibition was -3.2%.
